Active and inactive are the calls of the source. Rule for the calls: active = hit-call score of the fitted dose curve at least 0.9, where 1 is the maximum; inactive = score below 0.9.

Read-out in this assay: Plasminogen activator inhibitor-1 (PAI1), SERPINE1 (gene 5054)
Description: BSK_BE3C_PAI1: BioMAP Diversity Plus: BE3C Assay for Plasminogen activator inhibitor-1 (PAI1) Biomarker Activity (AID 2283037). Conditions: primary human bronchial epithelial cells; actives raise or lower the signal. As to the method:
BSK_BE3C is a cell-based, multiplexed-readout assay that uses bronchial epithelial cell, a human lung primary cell, with measurements taken at 24 hours after chemical dosing in a 96-well plate.BSK_BE3C_PAI1 is an assay component measured in the BSK_BE3C assay. It measures PAI-1 antibody related to regulation of gene expression using ELISA technology.Data from the assay component BSK_BE3C_PAI1 was analyzed into 1 assay endpoint. This assay endpoint, BSK_BE3C_PAI1, was analyzed with bidirectional fitting relative to DMSO as the negative control and baseline of activity. Using a type of binding reporter, gain or loss-of-signal activity can be used to understand changes in the signaling as they relate to the gene SERPINE1. Furthermore, this assay endpoint can be referred to as a primary readout, because this assay has produced multiple assay endpoints where this one serves a signaling function. To generalize the intended target to other relatable targets, this assay endpoint is annotated to the cytokine intended target family, where the subfamily is plasmogen activator inhibitor.
The levels of cell surface (or secreted, indicated by the prefix "s") biomarker endpoints were measured by ELISA. Overt cytotoxicity to cells in confluent adherent cultures (all systems other than the BT system) was assessed by measuring total protein levels using sulforhodamine B (SRB) staining in parallel cultures at the time of biomarker measurements, indicated as SRB endpoints. For proliferation assays for adherent cell types, individual cell types are cultured at sub-confluence and relative cell numbers quantified by SRB staining at time points optimized for each system (48 h: 3C and CASM3C systems; 72 h: BT and HDF3CGF systems; 96 h: SAg system). SRB was performed by staining cells with 0.1% SRB after fixation with 10% TCA and reading wells at 560 nm.Viability and proliferation of PBMC (T cells) was quantified by Alamar Blue reduction for the SAg and BT systems. For PBMC viability (referred to as PBMC Cytotoxicity within the assay endpoint names), cells were plated (75,000/well in a 96-well plate) and then chemical samples added for 1 h before addition of activators, SEB and TSST-1 (20 ng/mL final concentration each). Cells were incubated for 90 h. Then, Alamar Blue (20 uL/well) (Invitrogen, Cat DAL1100) was added for 6 h, and the plates were read with a fluorescence microplate reader at 546/580 nm (excitation/emission). For PBMC proliferation, cells were plated and activated as above but incubated for only 16 h prior to addition of Alamar Blue. Plates were read after 6 h.
On to `N#CC(Br)(Br)C(N)=O`, for which the result was inactive.
With `Nc1ccc(Cl)cc1N`, the outcome was inactive.
`COc1cc(C=O)cc2c1[C@H](COC(N)=O)[C@]1(OC(C)=O)ON2C[C@H]2[C@@H]1N2C(C)=O`: the half-maximal activity concentration (AC50) is 1.99 µM (active).
In the case of `O=[N+]([O-])C(Br)(CO)CO`, the result was inactive.
Turning to `CCCCC(CC)COC(=O)c1ccc(C(=O)OCC(CC)CCCC)c(C(=O)OCC(CC)CCCC)c1` (stereo not given), the outcome was inactive.
Turning to `O=C(Nc1ccccc1)c1ccccc1I`, the result was inactive.
In the case of `CC(O)CCO` (stereo not given), the result was inactive.
On to `c1ccc2c(c1)-c1cccc3cccc-2c13`, for which the result was inactive.
As for `Cn1cc(-c2ccccc2)c(=O)c(-c2cccc(C(F)(F)F)c2)c1`, the outcome was inactive.
As to `ClCCOCCCl`, the outcome was inactive.
With `O=[N+]([O-])c1ccc(Oc2ccc(Cl)cc2Cl)cc1`, the outcome was inactive.
Same read-out and setting: the entry for `Nc1cc(Cl)cc(C(=O)O)c1Cl` is “inactive”.
Regarding `CC(C)COC(=O)c1ccccc1C(=O)OCC(C)C`, the outcome was inactive.
Take `Cc1cccc(N)c1N`: the result was inactive.
Still for that read-out and setting: the entry for `OCCCBr` is “inactive”.
Same read-out and setting: the entry for `COP(=S)(OC)SCN1C(=O)c2ccccc2C1=O` is “inactive”; for `Brc1ccc(Oc2ccccc2)cc1` it is “inactive”.
Consider `CCN(CC)CCO`, for which the outcome was inactive.
Take `[As]#[In]`: the outcome was inactive.
`CCCSC(=O)N(CCC)CCC`: the outcome was inactive.
`O=Cc1ccco1`: the result was inactive.
Consider `O=C(Oc1ccc(Br)cc1)N1CCN2CCC1CC2`, for which the outcome was inactive.
Turning to `O=C(O)C1C2CCC(O2)C1C(=O)O` (stereo not given), the outcome was inactive.
For `CN(C)C(=O)Nc1ccc(Cl)cc1`, the outcome was inactive.
For the compound `CN(C)c1ccccc1`, the outcome was inactive.
Take `Cc1ccc([N+](=O)[O-])cc1`: the outcome was inactive.
Regarding `Oc1ccccc1Cl`, the outcome was inactive.
Turning to `C=CCc1ccc2c(c1)OCO2`, the outcome was inactive.
On to `C[N+](C)(C)CC1CO1` (stereo not given), for which the outcome was inactive.
Take `ClC1=C(Cl)[C@]2(Cl)[C@H]3[C@H]([C@@H]4C=C[C@H]3C4)[C@@]1(Cl)C2(Cl)Cl`: the AC50 is 34 µM (active).
In the case of `CCCCCCCCn1sccc1=O`, the AC50 is 7.33 µM (active).
For the compound `CCN(CC)N=O`, the result was inactive.
Consider `CCC[CH2][Sn]([Cl])([CH2]CCC)[CH2]CCC`, for which the AC50 is 0.146 µM (active).
On to `CCCCOC(=O)c1ccccc1C(=O)OCc1ccccc1`, for which the outcome was inactive.
Still for that read-out and setting: with `CC(C)(C)OOC(C)(C)CCC(C)(C)OOC(C)(C)C` the entry was “inactive”; with `Nc1ccc(N=Nc2ccccc2)cc1`, “inactive”.
Regarding `COC(=O)c1ccccc1N`, the result was inactive.
In the case of `CC(C)(OOC(C)(C)c1ccccc1)c1ccccc1`, the result was inactive.
Still for that read-out and setting: with `c1ccc(N=Nc2ccccc2)cc1` the entry was “inactive”; with `N#CC(Br)Br`, “inactive”.

The record behind these values is PubChem BioAssay (EPA / NIEHS).
